Columns and labels:
Assay in all cases: log2 ratio of Biotin-Ahx-Ub-VS probe labelling (fragment/DMSO); higher = less target engagement (more negative = stronger competition), active = hit call of the paper (q ≤ 0.05, log2 ratio ≤ -1)
Settings in all cases: compound concentration: 200 uM; treatment time: 3 h
[1] = target: USP34 (UniProt Q70CQ2)
Outline: (§1)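 Each value is an average log2 ratio of fragment to vehicle, tested by unpaired t-test. The underlying Spectronaut label-free quantities were global-median-normalised, and only proteins with ≥2 unique peptides were included. Triplicate HEK293T lysate samples (495 µg) were exposed to fragment at 200 µM or vehicle for 3 h, then to Biotin-Ahx-Ub-VS at 0.5 µM final for 1 h, before NeutrAvidin enrichment of labelled DUBs, LysC and trypsin digestion, and diaPASEF LC-MS/MS.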

[2] = target: T1, USP36 (UniProt Q9P275)
T1 sequence (whole entry): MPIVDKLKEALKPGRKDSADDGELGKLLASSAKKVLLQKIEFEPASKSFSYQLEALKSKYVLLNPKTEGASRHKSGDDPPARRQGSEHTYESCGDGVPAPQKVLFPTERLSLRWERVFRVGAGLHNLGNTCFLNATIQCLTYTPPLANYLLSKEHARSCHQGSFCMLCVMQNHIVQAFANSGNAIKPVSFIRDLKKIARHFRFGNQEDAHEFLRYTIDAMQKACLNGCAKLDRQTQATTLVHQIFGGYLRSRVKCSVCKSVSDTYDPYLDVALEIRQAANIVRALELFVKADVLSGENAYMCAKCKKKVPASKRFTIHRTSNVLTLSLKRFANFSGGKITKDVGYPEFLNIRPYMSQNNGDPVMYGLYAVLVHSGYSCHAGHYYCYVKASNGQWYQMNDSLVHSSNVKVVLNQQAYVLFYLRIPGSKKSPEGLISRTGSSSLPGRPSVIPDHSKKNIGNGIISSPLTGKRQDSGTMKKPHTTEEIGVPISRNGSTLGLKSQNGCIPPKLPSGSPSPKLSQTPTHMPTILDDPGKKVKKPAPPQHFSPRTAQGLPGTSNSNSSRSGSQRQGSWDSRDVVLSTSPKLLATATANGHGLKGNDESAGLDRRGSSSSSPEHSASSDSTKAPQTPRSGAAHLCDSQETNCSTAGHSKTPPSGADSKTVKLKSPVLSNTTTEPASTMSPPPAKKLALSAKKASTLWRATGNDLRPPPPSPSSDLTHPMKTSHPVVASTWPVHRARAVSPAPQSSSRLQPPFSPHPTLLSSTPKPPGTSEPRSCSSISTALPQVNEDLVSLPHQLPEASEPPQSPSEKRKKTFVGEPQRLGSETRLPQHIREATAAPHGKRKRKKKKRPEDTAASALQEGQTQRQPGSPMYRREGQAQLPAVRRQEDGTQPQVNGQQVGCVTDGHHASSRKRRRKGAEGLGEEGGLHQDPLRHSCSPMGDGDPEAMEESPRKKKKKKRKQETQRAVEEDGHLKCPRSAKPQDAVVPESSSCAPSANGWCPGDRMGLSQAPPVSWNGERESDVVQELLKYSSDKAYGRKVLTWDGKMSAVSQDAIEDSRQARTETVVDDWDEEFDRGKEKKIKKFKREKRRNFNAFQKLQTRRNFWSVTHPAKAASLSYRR
Outline: as §1

[3] = target: T2, USP38 (UniProt Q8NB14)
T2 sequence (whole entry): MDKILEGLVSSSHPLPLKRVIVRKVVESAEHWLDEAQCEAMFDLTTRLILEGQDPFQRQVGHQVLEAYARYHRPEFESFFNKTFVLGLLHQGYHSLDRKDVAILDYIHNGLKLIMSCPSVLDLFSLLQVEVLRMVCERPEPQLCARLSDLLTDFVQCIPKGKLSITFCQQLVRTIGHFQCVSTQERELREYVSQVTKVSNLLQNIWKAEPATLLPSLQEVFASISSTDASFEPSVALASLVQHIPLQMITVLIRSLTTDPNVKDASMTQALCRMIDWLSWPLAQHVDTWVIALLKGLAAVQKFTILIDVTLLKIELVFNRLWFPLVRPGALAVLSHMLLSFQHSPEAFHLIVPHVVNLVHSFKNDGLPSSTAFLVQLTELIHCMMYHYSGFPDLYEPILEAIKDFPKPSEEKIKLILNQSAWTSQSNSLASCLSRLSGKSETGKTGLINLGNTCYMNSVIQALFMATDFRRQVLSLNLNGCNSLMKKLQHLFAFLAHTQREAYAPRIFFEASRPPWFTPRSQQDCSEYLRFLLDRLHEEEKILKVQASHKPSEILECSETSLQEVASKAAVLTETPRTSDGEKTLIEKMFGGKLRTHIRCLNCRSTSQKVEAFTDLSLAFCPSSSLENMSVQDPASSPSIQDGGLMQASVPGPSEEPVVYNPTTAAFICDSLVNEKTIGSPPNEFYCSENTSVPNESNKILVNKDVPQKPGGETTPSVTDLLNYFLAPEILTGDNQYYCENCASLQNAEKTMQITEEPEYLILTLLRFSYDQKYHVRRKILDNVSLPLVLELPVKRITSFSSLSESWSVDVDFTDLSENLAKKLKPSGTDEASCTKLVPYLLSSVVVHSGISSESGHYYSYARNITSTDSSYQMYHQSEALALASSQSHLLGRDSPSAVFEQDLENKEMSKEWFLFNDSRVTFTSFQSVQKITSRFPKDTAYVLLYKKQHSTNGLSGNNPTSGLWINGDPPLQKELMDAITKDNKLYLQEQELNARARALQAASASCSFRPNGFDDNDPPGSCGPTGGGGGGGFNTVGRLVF
Outline: as §1

[4] = target: T3, USP39 (UniProt Q53GS9)
T3 sequence (whole entry): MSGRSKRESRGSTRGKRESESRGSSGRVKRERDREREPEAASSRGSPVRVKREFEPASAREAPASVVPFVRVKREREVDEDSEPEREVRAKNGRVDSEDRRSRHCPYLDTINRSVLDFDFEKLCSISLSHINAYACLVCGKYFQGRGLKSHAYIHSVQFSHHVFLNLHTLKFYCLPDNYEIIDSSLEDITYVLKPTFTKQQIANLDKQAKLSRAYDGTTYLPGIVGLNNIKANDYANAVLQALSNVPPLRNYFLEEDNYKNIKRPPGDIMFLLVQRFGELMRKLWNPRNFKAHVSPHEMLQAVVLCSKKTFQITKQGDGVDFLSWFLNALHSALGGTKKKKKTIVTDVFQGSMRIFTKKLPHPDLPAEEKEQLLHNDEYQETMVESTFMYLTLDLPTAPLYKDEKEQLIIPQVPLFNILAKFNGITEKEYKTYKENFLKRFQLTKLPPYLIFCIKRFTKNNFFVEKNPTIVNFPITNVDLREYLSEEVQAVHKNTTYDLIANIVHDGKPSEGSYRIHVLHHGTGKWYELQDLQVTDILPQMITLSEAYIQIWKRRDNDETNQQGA
Outline: as §1

[5] = target: T4, USP4 (UniProt Q13107)
T4 sequence (whole entry): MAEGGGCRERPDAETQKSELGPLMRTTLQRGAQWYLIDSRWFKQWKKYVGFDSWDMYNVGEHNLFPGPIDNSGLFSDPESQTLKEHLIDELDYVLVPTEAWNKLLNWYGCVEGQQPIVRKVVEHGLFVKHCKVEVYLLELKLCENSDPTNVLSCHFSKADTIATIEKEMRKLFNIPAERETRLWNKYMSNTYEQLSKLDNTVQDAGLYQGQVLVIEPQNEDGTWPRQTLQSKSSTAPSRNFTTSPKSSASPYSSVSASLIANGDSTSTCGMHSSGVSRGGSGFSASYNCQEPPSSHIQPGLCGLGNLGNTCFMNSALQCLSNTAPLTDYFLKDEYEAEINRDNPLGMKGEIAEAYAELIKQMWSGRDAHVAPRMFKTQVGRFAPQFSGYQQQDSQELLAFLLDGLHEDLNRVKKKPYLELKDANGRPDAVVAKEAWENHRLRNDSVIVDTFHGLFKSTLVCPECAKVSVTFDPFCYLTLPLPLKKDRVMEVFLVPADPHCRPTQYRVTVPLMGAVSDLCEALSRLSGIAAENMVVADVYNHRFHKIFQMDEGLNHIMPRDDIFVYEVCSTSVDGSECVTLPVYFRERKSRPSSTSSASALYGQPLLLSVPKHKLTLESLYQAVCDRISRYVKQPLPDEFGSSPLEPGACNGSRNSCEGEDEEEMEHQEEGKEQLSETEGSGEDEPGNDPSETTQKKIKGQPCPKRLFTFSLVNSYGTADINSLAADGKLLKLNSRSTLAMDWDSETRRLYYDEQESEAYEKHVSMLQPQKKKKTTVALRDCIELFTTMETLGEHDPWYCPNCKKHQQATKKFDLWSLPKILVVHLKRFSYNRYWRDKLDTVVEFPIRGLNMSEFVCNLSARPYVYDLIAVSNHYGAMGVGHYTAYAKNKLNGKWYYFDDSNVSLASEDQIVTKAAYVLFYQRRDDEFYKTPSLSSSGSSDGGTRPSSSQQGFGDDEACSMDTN
Outline: as §1

Measured: log2 ratio of Biotin-Ahx-Ub-VS probe labelling

Chain of USP34 (Q70CQ2 whole entry, the tested form may be a part): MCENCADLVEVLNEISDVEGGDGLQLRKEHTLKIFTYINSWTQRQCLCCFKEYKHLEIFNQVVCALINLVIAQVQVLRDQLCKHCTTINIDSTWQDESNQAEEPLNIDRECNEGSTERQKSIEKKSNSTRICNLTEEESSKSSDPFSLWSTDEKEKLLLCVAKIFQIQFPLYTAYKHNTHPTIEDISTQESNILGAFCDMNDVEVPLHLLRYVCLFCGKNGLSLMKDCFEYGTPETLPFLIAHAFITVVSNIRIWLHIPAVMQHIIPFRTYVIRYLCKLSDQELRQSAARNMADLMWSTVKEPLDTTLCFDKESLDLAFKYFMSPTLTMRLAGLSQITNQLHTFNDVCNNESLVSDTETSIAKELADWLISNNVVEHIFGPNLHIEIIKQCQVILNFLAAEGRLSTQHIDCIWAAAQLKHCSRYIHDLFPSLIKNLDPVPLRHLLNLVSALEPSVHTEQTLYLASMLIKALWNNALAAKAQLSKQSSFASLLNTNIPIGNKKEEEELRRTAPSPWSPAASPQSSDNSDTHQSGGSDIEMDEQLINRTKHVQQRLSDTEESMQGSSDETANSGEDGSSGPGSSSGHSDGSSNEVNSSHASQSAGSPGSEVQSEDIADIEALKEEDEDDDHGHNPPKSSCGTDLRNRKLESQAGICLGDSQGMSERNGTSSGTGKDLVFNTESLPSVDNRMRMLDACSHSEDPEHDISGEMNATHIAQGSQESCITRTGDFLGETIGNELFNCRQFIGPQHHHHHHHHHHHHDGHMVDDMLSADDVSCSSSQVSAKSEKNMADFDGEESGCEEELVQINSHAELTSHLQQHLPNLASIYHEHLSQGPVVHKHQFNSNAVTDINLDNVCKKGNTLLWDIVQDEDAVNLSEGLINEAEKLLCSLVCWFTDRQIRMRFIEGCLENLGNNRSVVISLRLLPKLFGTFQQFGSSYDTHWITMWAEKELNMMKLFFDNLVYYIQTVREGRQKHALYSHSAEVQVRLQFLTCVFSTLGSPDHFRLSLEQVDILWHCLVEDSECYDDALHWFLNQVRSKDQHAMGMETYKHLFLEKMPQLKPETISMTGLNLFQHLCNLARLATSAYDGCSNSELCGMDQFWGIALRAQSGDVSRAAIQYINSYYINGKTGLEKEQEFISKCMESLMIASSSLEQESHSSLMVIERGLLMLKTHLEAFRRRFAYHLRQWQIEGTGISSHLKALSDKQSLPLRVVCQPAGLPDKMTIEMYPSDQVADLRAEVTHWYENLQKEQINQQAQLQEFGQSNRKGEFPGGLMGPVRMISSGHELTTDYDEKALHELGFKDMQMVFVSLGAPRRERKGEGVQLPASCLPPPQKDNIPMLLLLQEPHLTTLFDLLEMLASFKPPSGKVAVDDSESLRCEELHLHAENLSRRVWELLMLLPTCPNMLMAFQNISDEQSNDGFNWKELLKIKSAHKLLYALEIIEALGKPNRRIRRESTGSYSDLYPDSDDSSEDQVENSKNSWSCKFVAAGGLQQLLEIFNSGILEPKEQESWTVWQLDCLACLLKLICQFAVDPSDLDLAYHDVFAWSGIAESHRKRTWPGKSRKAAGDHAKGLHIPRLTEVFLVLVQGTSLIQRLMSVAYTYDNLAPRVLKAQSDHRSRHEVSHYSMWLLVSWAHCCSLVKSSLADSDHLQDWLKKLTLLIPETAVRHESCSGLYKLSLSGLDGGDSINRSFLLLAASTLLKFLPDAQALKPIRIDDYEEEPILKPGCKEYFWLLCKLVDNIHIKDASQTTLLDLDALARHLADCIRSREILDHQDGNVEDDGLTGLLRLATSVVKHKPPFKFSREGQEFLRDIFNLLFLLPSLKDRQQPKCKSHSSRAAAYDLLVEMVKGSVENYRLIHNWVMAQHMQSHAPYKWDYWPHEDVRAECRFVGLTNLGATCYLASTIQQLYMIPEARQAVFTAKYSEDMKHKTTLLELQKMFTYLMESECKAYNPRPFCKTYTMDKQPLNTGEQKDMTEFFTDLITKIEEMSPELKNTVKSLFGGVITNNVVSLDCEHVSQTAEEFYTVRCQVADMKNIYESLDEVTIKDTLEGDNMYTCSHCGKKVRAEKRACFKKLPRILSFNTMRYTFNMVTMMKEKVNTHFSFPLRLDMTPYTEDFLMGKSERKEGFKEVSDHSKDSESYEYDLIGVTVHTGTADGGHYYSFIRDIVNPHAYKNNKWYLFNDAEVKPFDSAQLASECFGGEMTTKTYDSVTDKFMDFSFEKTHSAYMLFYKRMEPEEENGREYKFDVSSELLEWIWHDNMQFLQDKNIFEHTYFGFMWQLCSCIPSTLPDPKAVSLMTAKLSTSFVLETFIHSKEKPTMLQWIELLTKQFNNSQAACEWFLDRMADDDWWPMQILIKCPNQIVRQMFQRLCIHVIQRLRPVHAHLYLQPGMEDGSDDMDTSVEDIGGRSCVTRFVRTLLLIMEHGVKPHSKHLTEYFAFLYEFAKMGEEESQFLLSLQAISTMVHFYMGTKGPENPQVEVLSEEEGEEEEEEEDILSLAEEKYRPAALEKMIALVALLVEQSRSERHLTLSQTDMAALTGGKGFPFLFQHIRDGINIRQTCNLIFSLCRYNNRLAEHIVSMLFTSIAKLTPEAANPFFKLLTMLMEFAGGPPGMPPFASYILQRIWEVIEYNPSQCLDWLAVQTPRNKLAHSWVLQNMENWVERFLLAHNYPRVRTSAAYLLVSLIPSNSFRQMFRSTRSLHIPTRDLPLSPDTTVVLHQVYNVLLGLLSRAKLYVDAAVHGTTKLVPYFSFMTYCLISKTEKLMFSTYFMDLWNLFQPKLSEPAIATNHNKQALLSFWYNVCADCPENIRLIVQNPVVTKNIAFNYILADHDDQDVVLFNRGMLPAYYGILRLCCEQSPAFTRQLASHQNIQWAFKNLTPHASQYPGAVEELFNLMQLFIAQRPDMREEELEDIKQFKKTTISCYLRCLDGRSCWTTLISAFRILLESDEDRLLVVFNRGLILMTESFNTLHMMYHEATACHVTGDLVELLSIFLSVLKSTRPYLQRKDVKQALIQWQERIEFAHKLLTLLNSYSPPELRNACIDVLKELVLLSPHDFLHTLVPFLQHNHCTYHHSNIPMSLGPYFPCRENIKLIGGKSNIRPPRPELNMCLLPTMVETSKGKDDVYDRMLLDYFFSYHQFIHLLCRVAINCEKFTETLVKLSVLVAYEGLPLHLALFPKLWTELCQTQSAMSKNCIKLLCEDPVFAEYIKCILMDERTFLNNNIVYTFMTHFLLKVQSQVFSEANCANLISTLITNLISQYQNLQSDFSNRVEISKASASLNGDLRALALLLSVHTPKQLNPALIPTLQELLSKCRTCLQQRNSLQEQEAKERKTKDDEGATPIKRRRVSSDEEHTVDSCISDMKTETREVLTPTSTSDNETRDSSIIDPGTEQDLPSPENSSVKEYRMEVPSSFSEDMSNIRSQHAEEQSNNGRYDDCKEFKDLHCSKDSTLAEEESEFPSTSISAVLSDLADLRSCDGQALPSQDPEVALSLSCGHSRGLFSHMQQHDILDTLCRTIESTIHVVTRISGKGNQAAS

Cc1nnc(C(NC(=O)CCl)c2ccccc2)n1C (stereo not given)
inactive: [1] 0.334 | [2] 0.114 | [3] 0.538 | [4] 0.132 | [5] 0.55
